Screening results: PubChem BioAssay, NMMLSC
Compounds with a hit are over-represented: about 0.92% of the library has one in this group of screens.
RPL19A-GFP yeast: RPL19A-GFP expression modulators in yeast, primary screen, cell-based, S. cerevisiae, multiplex flow cytometry, MLPCN | percent response vs DMSO, % at 10 µM | AID 2025, 2009 | 0.3% of 330,000 active | S. cerevisiae RPL19A-GFP strain, 3 h; stronger effect = lower value;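 active = percent response vs DMSO below 50%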;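 also: median channel GFP fluorescence of the barcoded RPL19A-GFP strain; lower means less RPL19A-GFP as with rapamycin TOR inhibition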
CIT2 TOR yeast: modulators of CIT2-GFP expression in yeast, primary screen, S. cerevisiae, GFP fusion, multiplex flow cytometry, MLPCN library; S. cerevisiae CIT2-GFP strain, 3 h; 100 means same as DMSO wells; GFP response vs DMSO, % at 10 µM; 0.065% of 320,000 active;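 active = GFP response relative to DMSO above a set limit, near the screen mean plus 3 SD, cut at about 150% in these data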;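 also: ratio of well median GFP fluorescence to mean of DMSO wells on the plate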
MEP2-GFP yeast: modulators of MEP2-GFP levels in yeast, primary screen, S. cerevisiae, multiplex flow cytometry, MLPCN library; S. cerevisiae MEP2-GFP strain, 3 h; 100% = DMSO control level; GFP response vs DMSO, % at 10 µM; 0.51% of 330,000 active;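 active = GFP response versus DMSO above a set limit, roughly screen mean plus 3 SD, cut at about 180% in these data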;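 also: median GFP fluorescence of the barcode-gated MEP2-GFP cells per well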
AGP1-GFP MLPCN: modulators of AGP1-GFP expression in yeast TOR pathway, primary screen, cell-based, multiplex flow cytometry, S. cerevisiae, MLPCN library. 3 h; GFP as percent of DMSO wells. GFP response vs DMSO, % at 10 µM. 0.02% of 320,000 active;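 active = GFP response relative to DMSO above a set limit, near screen average plus 3 SD, cut at about 150% in these data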;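 also: median GFP channel fluorescence of the gated AGP1 strain per well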
LAP4 TOR yeast: modulators of LAP4-GFP expression in yeast, primary screen, S. cerevisiae, multiplex flow cytometry, MLPCN library; AID 2023, 2009; 0.34% of 320,000 active; 3 h; median GFP as percent of DMSO wells; GFP response vs DMSO, % at 10 µM;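 active = GFP response vs DMSO above a set limit, about the screen mean plus 3 SD, cut at about 150% in these data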
LAP4 cherry2: LAP4-GFP expression modulators in yeast, confirmation, cell-based, second cherry pick, flow cytometry. shares compounds with LAP4 TOR yeast. S. cerevisiae LAP4-GFP strain, 3 h. GFP response vs DMSO, % at 10 µM. 20% of 590 active;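 active = GFP signal as percent of the solvent control above about 150%, meaning raised reporter expression, limit read from the data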
MEP2 cherry2: modulators of MEP2-GFP levels in yeast, confirmation, S. cerevisiae, flow cytometry GFP, second cherry picks; GFP response vs DMSO, % at 10 µM; 10% of 590 active; shares compounds with LAP4 TOR yeast; S. cerevisiae MEP2-GFP strain, 3 h;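 active = GFP signal above 150% of the solvent control wells, that is a rise of more than half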;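 also: median channel GFP fluorescence of all gated yeast cells per well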
RPL19A-GFP pick2: RPL19A-GFP modulators in TOR pathway yeast, confirmation, cell-based, S. cerevisiae, flow cytometry, second cherry pick; GFP response vs DMSO, % at 10 µM; 3% of 590 active; shares compounds with LAP4 TOR yeast; S. cerevisiae RPL19A-GFP strain, 3 h; stronger effect = lower value; 100% means same as DMSO wells;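 active = under 65% GFP response relative to DMSO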;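 also: median GFP channel fluorescence per well over the all cells gate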
CIT2 GFP CP2: modulators of CIT2-GFP expression in yeast, confirmation, flow cytometry, second cherry pick, single plex | 8% of 590 active | S. cerevisiae CIT2-GFP strain, 3 h; DMSO control wells read 100% | GFP response vs DMSO, % at 10 µM | AID 2624, 2010 | shares compounds with LAP4 TOR yeast;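 active = GFP response vs DMSO above about 150%, limit read from the data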;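 also: median green fluorescence per well over all gated yeast cells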
AGP1-GFP pick2: AGP1-GFP expression modulators, hit retest, confirmation, cell-based, flow cytometry, S. cerevisiae, cherry pick set 2 | percent response vs DMSO, % at 10 µM | 590 tested, under 10 active | S. cerevisiae AGP1-GFP strain, 3 h | shares compounds with LAP4 TOR yeast;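 active = over 150 percent of DMSO response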;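 also: median GFP channel fluorescence over all cells without mother daughter split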
s288c autofluor: compound autofluorescence in yeast s288c, dose response, artefact control for yeast TOR pathway GFP screen, s288c strain. shares compounds with LAP4 TOR yeast. S. cerevisiae s288c, 520 nm autofluorescence, flow cytometry, 3 h; stronger effect = higher value; zero means same as solvent-only cells. 610 tested, under 10 active. fluorescence change (kMESF span) at 33 µM;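 active = fluorescence span over the dose series, or activity score, above about 33, limit read from the data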
s288c autofl DR: autofluorescence of compounds in yeast s288c, dose response, artefact control for yeast TOR pathway GFP screen, primary hits, KU SAR, s288c parental | shares compounds with LAP4 TOR yeast | S. cerevisiae s288c parental, compound autofluorescence, flow cytometry, 3 h | fluorescence change (span) at 33 µM | 110 tested, under 10 active;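 active = fluorescence change span, or the activity score built from it, above 25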
TORC1 bypass: wild-type yeast growth inhibition sparing TORC1 bypass cells, mechanism study for yeast TOR pathway GFP screen, BY4741 wild type, TORC1 bypass strain | shares compounds with LAP4 TOR yeast | S. cerevisiae BY4741 spot growth rating, 48-72 h; stronger effect = lower value | growth rating (0-3) at 30 µM | 120 tested, under 10 active | AID 504456, 2011;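 active = growth rating at most 1 for wild type yeast while the TORC1 bypass strain still grows fully, rated 3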
Each line names hits and unclear results; the compound was inactive in the other large screens (follow-up assays come after a bar, where shown).

C=Cc1ccc(CSc2cc(C)nc3nc(C)nn23)cc1	none
CC(=O)c1cc(C(=O)Nc2ccc3ccccc3c2)c(C)o1	none
Oc1c(Br)cc(Br)cc1C=Nc1ccc2c(c1)OCO2	LAP4 TOR yeast 152 | s288c autofluor inactive
Oc1c(C(Nc2nc3ccccc3s2)c2ccco2)ccc2cccnc12 (stereo unspecified)	LAP4 TOR yeast 203 | s288c autofluor inactive
Clc1ccc(N=c2ssnc2Cl)cc1	LAP4 TOR yeast 155.8 | s288c autofluor inactive | s288c autofl DR inactive | TORC1 bypass inactive
C[C@H](O)c1[nH]c2cc(F)ccc2c1[C@H](C)O	none
CCOC(=O)[C@@H]1CCN(Cc2ccccc2)C[C@H]1c1ccccc1	none
O=C(O)c1cccc(S(=O)(=O)Nc2ccc(S(=O)(=O)N3CCOCC3)cc2)c1	none | LAP4 cherry2 inactive | MEP2 cherry2 inactive | RPL19A-GFP pick2 inactive | CIT2 GFP CP2 inactive | AGP1-GFP pick2 inactive | s288c autofluor inactive
CCOc1ccc(N2C(=O)C(Cl)=C(Nc3ccccc3O)C2=O)cc1	none | s288c autofluor inactive
Cc1cc(Oc2ccccc2)nc(NCc2ccccc2)n1	none
CC1=C(C)/C(=N\OS(=O)(=O)c2ccc(C)cc2)C=CC1=O	LAP4 TOR yeast 244 | LAP4 cherry2 160 | MEP2 cherry2 inactive | RPL19A-GFP pick2 inactive | CIT2 GFP CP2 153 | AGP1-GFP pick2 inactive | s288c autofluor inactive
Cc1cc(-c2cc(C(=O)Nc3ccccc3)on2)nc(NC2CCCC2)n1	none | LAP4 cherry2 inactive | MEP2 cherry2 inactive | RPL19A-GFP pick2 inactive | CIT2 GFP CP2 inactive | AGP1-GFP pick2 inactive
COCCCNC(=O)c1ccccc1NS(=O)(=O)c1ccc(C)cc1	none
Cc1ccc2nc3c(cc2c1)c(NC(=O)C(C)(C)C)nn3CC(C)C	none
CCNc1nc(Cl)nc(N(NC(C)=O)C(C)CC)n1 (stereo unspecified)	none | LAP4 cherry2 inactive | MEP2 cherry2 inactive | RPL19A-GFP pick2 inactive | CIT2 GFP CP2 inactive | AGP1-GFP pick2 inactive
CN(C)S(=O)(=O)c1ccc(Cl)c(NC(=O)CN2CCN(Cc3ccc4c(c3)OCO4)CC2)c1	none
CC(C)OC(=O)CSc1nc2ncc(Cl)cc2[nH]1	none
CSc1nnc(-c2cc3c(s2)-c2ccccc2CC3)o1	LAP4 TOR yeast 151.3 | LAP4 cherry2 inactive | MEP2 cherry2 inactive | RPL19A-GFP pick2 inactive | CIT2 GFP CP2 inactive | AGP1-GFP pick2 inactive
CCc1cccc2sc(N3CCN(C(=O)c4ccc([N+](=O)[O-])o4)CC3)nc12	RPL19A-GFP yeast 32 | s288c autofluor inactive
O=c1c2cc(Br)ccc2nc(-c2ccc([N+](=O)[O-])cc2)n1O	none | LAP4 cherry2 inactive | MEP2 cherry2 169 | RPL19A-GFP pick2 51 | CIT2 GFP CP2 inactive | AGP1-GFP pick2 inactive | s288c autofluor inactive
CNC(=O)CSc1nnc(-c2cccc(S(=O)(=O)N3CCOCC3)c2)n1-c1ccc(F)cc1	none
CCCN(Cc1cc2ccc(C)cc2[nH]c1=O)S(=O)(=O)c1ccccc1	none
COc1ccc(/C=C/C(=O)NC(=S)NNC(=O)c2cnccn2)cc1	LAP4 TOR yeast 225 | s288c autofluor inactive | s288c autofl DR inactive | TORC1 bypass inactive
COc1ccccc1NC(=O)c1cc(=O)[nH]c2ccccc12	none
Cc1ccc(C(=O)Sc2cccccc2=O)cc1	LAP4 TOR yeast 244 | s288c autofluor inactive
O=C1N(c2ccccc2C(F)(F)F)O[C@]1(c1ccccc1)C1CCCCC1	none | LAP4 cherry2 inactive | MEP2 cherry2 inactive | RPL19A-GFP pick2 inactive | CIT2 GFP CP2 inactive | AGP1-GFP pick2 inactive | s288c autofluor inactive
O=C(Cc1ccc(Cl)cc1)NCCc1ccc(F)cc1	none
CCN(CC)c1ccc2cc(-c3nc(-c4ccc(OC)cc4)cs3)c(=O)oc2c1	CIT2 TOR yeast 203.6, MEP2-GFP yeast 221.2, LAP4 TOR yeast 159.7 | s288c autofluor inactive
Cc1cc(OC2CCCCC2)nc(NCc2ccccc2)n1	none
COc1cc(NC(=O)c2ccc(Br)cc2)ccc1NC(=O)c1cc2ccccc2o1	none
Oc1ccc(N=Nc2ccccc2)o1	LAP4 TOR yeast 165 | s288c autofluor inactive
CCc1ccc(C2=NN(S(C)(=O)=O)C(c3cccs3)C2)cc1 (stereo unspecified)	CIT2 TOR yeast 230, MEP2-GFP yeast 378, LAP4 TOR yeast 258 | LAP4 cherry2 253 | MEP2 cherry2 484 | RPL19A-GFP pick2 inactive | CIT2 GFP CP2 384 | AGP1-GFP pick2 inactive
